The values that follow come from the OligoGym collection.
Also: reference of the scale not given here.

In the first test the target is GPX2. Briefly: pooled miR-30 sensor sort-seq; sequence = guide strand. The note with it: shRNA.
Turning to ATACTTGAGACTGTTCAGGATC, the sensor-assay potency score (higher = more potent) was -0.893.

The sequence TTGGACAAGGGTGAAGGTGGGC came in with a sensor-assay potency score (higher = more potent) of 0.00355.

TTTTGGACAAGGGTGAAGGTGG: the sensor-assay potency score (higher = more potent) is -0.672.

Regarding TTGATGTCAGGCTCAATGTTGA, the sensor-assay potency score (higher = more potent) is -0.614.

In the case of TTGAAATCTACCTTCTCCCCAT, the sensor-assay potency score (higher = more potent) was 0.588.

In the next test the target is GRAMD1B. The description is as above. The note with it: shRNA.
On to TTGTCTGTGCATCTCAGCCAAA, for which the sensor-assay potency score (higher = more potent) was -1.36.

In turn, TACATGGTCTGTGTCTCCCTGA yielded a sensor-assay potency score (higher = more potent) of 0.155.

For the sequence TTGTCATTGAAGTCCAGTGAAG, the sensor-assay potency score (higher = more potent) was -1.36.

On to TTGTGTAGAAGTAGTCATGGTA, for which the sensor-assay potency score (higher = more potent) worked out at 0.548.

In the case of TAACACATTATACCAACTCTGG, the sensor-assay potency score (higher = more potent) was -0.853.

On to TTTTTGGAGCTCAGTATCGTGG, for which the sensor-assay potency score (higher = more potent) is -1.12.

For TTGGTCTCTATGCTGCTCTTGG, the sensor-assay potency score (higher = more potent) is -0.389.

For AACATCATCATATATGTCCTAT, the sensor-assay potency score (higher = more potent) is -0.649.

Turning to TTTTCTTCACTTTCCGACGTGT, the sensor-assay potency score (higher = more potent) came out at 0.0883.

For the sequence TATCGTGGTACTTTTGTTGGGA, the sensor-assay potency score (higher = more potent) amounted to 0.623.

Take TTCTTGGAGCCTTAGACCCTGC: the sensor-assay potency score (higher = more potent) is -0.896.

TTGTAGAAGAGCATCATGTTAA: the sensor-assay potency score (higher = more potent) was -0.883.
